Experimental data as given in PubChem BioAssay (NCI).
Where “and” joins values, the source holds several entries; their conditions need not be identical. Equal values may be shown once. Compounds without any hit were thinned out: in the full panel of roughly 79,000, 15% have a hit. A number with no mark means an inactive call. Calls of active or inactive are those of the source. No stated cut-off is given here; in the data, active means growth inhibition above about 70%; inactive means the rest.

What was measured:
[1] = NCI Yeast Anticancer Drug Screen. Data for the rad50 strain (AID 155);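 further: 0% = growth of vehicle-only cultures of the same strain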; settings: S. cerevisiae rad50 strain growth inhibition, hits give high values
Procedure, shortened: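 Genetically altered yeast (DNA repair pathway); compound treatment; growth inhibition vs vehicle ctrl.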

[2] = NCI Yeast Anticancer Drug Screen. Data for the mec2-1 strain (AID 157); settings: S. cerevisiae mec2-1 strain, hits give high values
Procedure, shortened: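 Test agents were screened against the mec2-1 yeast strain, with defined DNA repair or cell cycle alteration. Growth was scored as inhibition against vehicle-only controls.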

[3] = NCI Yeast Anticancer Drug Screen. Data for the sgs1 mgt1 strain (AID 161);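 further: 0% = growth of cultures given vehicle only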; settings: S. cerevisiae sgs1 mgt1 strain, hits give high values
Procedure, shortened: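 Test agents were incubated with a DNA-repair-mutant yeast strain. Growth was then read and compared against vehicle-treated controls.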

[4] = NCI Yeast Anticancer Drug Screen. Data for the cln2 rad14 strain (AID 165);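 further: 0% = growth equal to vehicle treated cultures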; settings: S. cerevisiae cln2 rad14 strain, hits give high values
Procedure, shortened: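 Growth of compound-exposed yeast (cln2 rad14 genotype) measured and expressed as inhibition relative to vehicle.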

[5] = NCI Yeast Anticancer Drug Screen. Data for the bub3 strain (AID 167); settings: S. cerevisiae bub3 mutant strain, hits give high values
Procedure, shortened: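 Yeast carrying a defined mutation is treated with each compound, and growth is compared with that of vehicle-exposed cells to give inhibition.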

[6] = NCI Yeast Anticancer Drug Screen. Data for the mlh1 rad18 strain (AID 175); settings: S. cerevisiae mlh1 rad18 strain growth inhibition, hits give high values
Procedure, shortened: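 In this whole-cell yeast screen, a strain with altered DNA damage repair is challenged with compound, and its growth is measured against matched vehicle-treated controls.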

[7] = at 5.0 µM (retest, dose inferred, filed as 0.5)
[8] = at 50.0 µM (retest, dose inferred, filed as 5.0)

Compound	growth inhibition [1, 7]	growth inhibition [1, 8]	growth inhibition ([1]; at 50.0 µM)	growth inhibition [2, 7] [%]	growth inhibition [2, 8]	growth inhibition ([2]; at 50.0 µM)	growth inhibition [3, 7] [%]	growth inhibition [3, 8]	growth inhibition ([3]; at 50.0 µM)	growth inhibition [4, 7] [%]	growth inhibition [4, 8]	growth inhibition ([4]; at 50.0 µM)	growth inhibition [5, 7] [%]	growth inhibition [5, 8]	growth inhibition ([5]; at 50.0 µM)	growth inhibition [6, 7]	growth inhibition [6, 8]	growth inhibition ([6]; at 50.0 µM)
CCCCCCCCCCCC(=O)NCCc1ccc(O)c(O)c1	4%	94% (active)	97.2% (active)	5	96% (active)	98.5% (active)	4	95% (active)	97.5% (active)	-3	55%	94.2% (active)	-7	91% (active)	95.8% (active)	1%	96% (active)	98% (active)
CCN(CC)CCCCCCNc1cc(C)cc2cccnc12	7%	59%	65.9%	7	61%	19.9%	20	81% (active)	74% (active)	9	52%	72.8% (active)	14	76% (active)	18.9%	10%	74% (active)	59.6%
Nc1cc(Br)c2cccnc2c1O	81% (active)	98% (active)	97.2% (active)	44	98% (active)	94.7% (active)	67	98% (active)	98% (active)	28	98% (active)	94.2% (active)	–	–	–	86% (active)	98% (active)	95.7% (active)
O=C1c2ccccc2C(=O)c2c(OCCOCCO)cccc21	6%	70% (active)	86.2% (active)	3	18%	23.9%	2	31%	18%	-3	21%	24.6%	-6	17%	37.6%	1%	65%	39.6%
N#CC1(C#N)C(C#N)(C#N)C12CCCCCC2	38%	97% (active)	98.9% (active)	32	98% (active)	99.3% (active)	39	99% (active)	99.5% (active)	13	95% (active)	98.7% (active)	39	83% (active)	99% (active)	52%	98% (active)	99.2% (active)
Cc1ccc(O)c(N=Nc2ccc(Cl)cc2)c1	0%	2%	-3.95%	4	-2%	-1.95%	-3	17%	-20.8%	1	-8%	7.2%	–	–	–	-3%	-1%	-23.2%
C=CCOC(=O)CC(OC(C)=O)C(CC)CC(C)C (stereo not drawn)	0%	26%	24.4%	-1	12%	19.1%	-6	3%	18.3%	2	20%	80.7% (active)	3	15%	40.3%	0%	12%	27.9%
O=[N+]([O-])c1ccc(/C=N\OCc2cscn2)cc1	3%	46%	76.7% (active)	-11	74% (active)	55.5%	-10	73% (active)	62.4%	0	31%	-13.4%	–	–	–	11%	79% (active)	71% (active)
O=C(c1ccccc1)C1C(=O)c2ccccc2C1=O	–	–	-10.2% and -25.2% and 23.2%	–	–	1.1% and -21.3% and 20%	–	–	-5.1% and 12.2% and 24.1%	–	–	-20.8% and 17.2% and 17.1%	–	–	-10.4% and -2.95% and 19.4%	–	–	-7.6% and -26.1% and 18.5%
CC(CN(C)C)C(=O)c1ccccc1 (stereo not drawn)	–	–	-3.95% and -8.85% and 34%	–	–	-43.7% and -18.4% and 16.6%	–	–	-4.85% and -15.9% and 18.1%	–	–	20.3% and -14.4% and 14.4%	–	–	-23.1% and -11.6% and 18.4%	–	–	0.3% and -18.9% and 23.1%
CCOC(=O)/C(=C\n1c(=O)sc2ccccc21)C(=O)c1ccccc1	18%	24%	24.6%	19	55%	50.5%	–	–	–	22	26%	19.5%	21	57%	7.95%	20%	41%	36.2%
O=[N+]([O-])c1ccc(CCCl)c(CCl)c1	-150%	94% (active)	97.4% (active)	-48	94% (active)	98.8% (active)	-51	91% (active)	91% (active)	-50	92% (active)	96.4% (active)	–	–	–	-111%	92% (active)	89% (active)
COc1cc(NCCCCCCCC2CCCCN2)c2ncccc2c1 (stereo not drawn)	–	–	–	6	96% (active)	79% (active)	11	98% (active)	98.5% (active)	0	94% (active)	96.5% (active)	0	88% (active)	98.5% (active)	32%	96% (active)	98.4% (active)
NC(CC(=O)O)c1ccccc1 (stereo not drawn)	–	–	6.2% and -0.2% and -0.5%	–	–	8.8% and -3.45% and -4.3%	–	–	-5.95% and 2.35% and -0.05%	–	–	14.2% and -33.1% and -4.9%	–	–	-12.7% and -10.4% and -18.2%	–	–	-8.9% and 9.75% and -24.9%
CN(C)c1ccc2c(NCCCCCCNc3ccnc4cc(N(C)C)ccc34)ccnc2c1	–	–	–	7	97% (active)	91.2% (active)	16	98% (active)	53.4%	1	92% (active)	29.4%	-2	97% (active)	30.5%	14%	95% (active)	-5.8%
N#CN1CCCC(O)c2sc3ccccc3c2CC1 (stereo not drawn)	–	–	–	1	17%	11.5%	1	3%	38.9%	3	-7%	9.85%	-2	1%	7.3%	-1%	-1%	-0.65%
CC/C(=C(\CC)c1ccc(O)c(CN(CCO)CCO)c1)c1ccc(O)cc1	-3%	11%	36.9%	-1	5%	22.2%	-2	28%	69.2%	0	-1%	0.6%	–	–	–	-2%	33%	73.6% (active)
CCN(CC)CCCCCCNc1cc(Cl)cc2cccnc12	18%	71% (active)	91.6% (active)	14	64%	89.9% (active)	–	–	–	26	68%	97% (active)	42	79% (active)	85.4% (active)	27%	84% (active)	97.5% (active)
COc1ccc(-c2nc(C)[nH]c(=O)c2Cc2c(O)ccc3ccccc23)cc1	–	–	–	-4	4%	10.3%	1	8%	97.8% (active)	4	7%	22%	0	1%	4.45%	2%	2%	97% (active)
CCOc1ccc2nc(C)cc(C)c2c1	–	–	–	-23	31%	-13.4%	-7	60%	-0.25%	1	2%	34.5%	-8	63%	-17.2%	-4%	63%	38.6%
